According to PubChem BioAssay AID1259311 (ICCB-Longwood Screening Facility, Harvard Medical School, 2017):
Several values for one entry are separate records, joined by “and”; a condition that tells them apart may be missing. Equal values may be shown once. The whole screen tested about 330,000 compounds, of which about 1,100 (0.33%) were called active. The list comes from a sample in which actives are over-represented; it also holds similar structures and randomly drawn compounds. Unmarked numbers belong to inactive results. Cut-off read from the data, not from the text of the source: active = inhibition above about 85%; inactive = the rest.

Assay: growth inhibition of S. aureus RN4220, primary screen, OD600 (AID 1259311);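 note: plate controls were untreated cells for no effect and reference antibiotic for full effect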
Conditions: OD600, 16 h, active compounds read high
For `CCc1ccc2c(c1)C1(NN=C(c3ccccc3)S1)C(=O)N2` (stereo not given), the inhibition was 92.6% (active).
For `CC=C(C)C(=O)NCCN1C2=NCC(C(C)C)N2CC1Cc1ccc(O)cc1` (stereo not given), the inhibition was 5.17%.
Compound `O=C(Nc1nnc(-c2ccco2)o1)c1ccc(S(=O)(=O)N2CCOCC2)cc1` has an inhibition of 1.85%.
Compound `Cc1ccc(C=NNC(=O)CSc2nc3ccccc3n2C)s1` has an inhibition of 0.496%.
`CCOc1ccc(Br)cc1C(=O)NN=Cc1c[nH]c2ccccc12` showed an inhibition of -6.23%.
For `O=C(COC(=O)c1ccc(F)cc1)NCC1COc2ccccc2O1` (stereo not given), the inhibition was -4.66%.
Work on `Clc1ccc(NN=Cc2cccs2)nn1` yielded an inhibition of 4.84%.
With `N#CC(=NNc1ccc(Cl)cc1)C(=O)c1ccccc1` the inhibition was 100% (active).
Work on `CC(=NNC(=O)c1nnn(-c2nonc2N)c1CSc1ccc(C)cc1)c1ccco1` yielded an inhibition of 4.06%.
Compound `O=C(c1cccc([N+](=O)[O-])c1)N1CCN(Cc2ccccc2)CC1` has an inhibition of 2.33%.
In the case of `O=C(NN=Cc1ccccc1)c1ccc(CN2C(=O)c3cccc4cccc2c34)cc1`, the inhibition is reported as 0.745%.
In the case of `Cc1cc(N=Nc2ccc3ccccc3c2)ccc1O`, the inhibition is reported as 99.9% (active).
For `CCCCCCCCn1c2c(c(=N)c3c1CCC3)CCCC2`, the inhibition was 100% (active).
Compound `CC(C)(C)NC(=O)C=NO` has an inhibition of 6.33%.
For `O=c1c2ccccc2nc(/C=C/c2ccco2)n1-c1ccccc1O`, the inhibition was 95.7% (active).
In the case of `CON=Cc1ccc(N2CCOCC2)c([N+](=O)[O-])c1`, the inhibition is reported as 6.02%.
For `Cc1ccc(N2C(=O)N3C(c4ccc(Br)cc4)C4C(=O)N(C(C)(C)C)C(=O)C4[C@]3(C)C2=O)cc1` (stereo not given in full), the inhibition was 5.35%.
Work on `COc1ccc(CN2CCC(=O)N(C(CO)CC(C)C)CC2)cc1` (stereo not given) yielded an inhibition of 3.45%.
In the case of `COc1cccc(C2=CC(=O)CC(c3ccc4c(c3)OCO4)C2)c1OC` (stereo not given), the inhibition is reported as 4.85%.
`O=C(Cn1cnc2ccccc21)NN=Cc1ccccn1` gave an inhibition of -0.52%.
With `COc1ccc(C(C)=NOCC(=O)N2CC3(C)CC2CC(C)(C)C3)cc1` (stereo not given) the inhibition was 4.12%.
For `Cc1ccc(C=NNC(=O)Cc2cccn2C)cc1`, the inhibition was 1.44%.
In the case of `COc1ccc(C=NNc2ccc([N+](=O)[O-])cc2S(=O)(=O)N2CCN(C)CC2)cc1`, the inhibition is reported as -2.66%.
Work on `CC(C)(C)OC(=O)NC(Cc1ccccc1)C(=O)NC(CO)C(O)C1CC1C(=O)NC1CC1` (stereo not given) yielded an inhibition of 2.57%.
For `Oc1ccc(Br)cc1C=Nn1c(COc2ccccc2)n[nH]c1=S`, the inhibition was 5.82%.
With `CCC(C)N1CCC2(CC1)N=c1c(c3c4c5c(C)c(O)c3c(O)c1=NC(=O)C(C)=CC=CC(C)C(O)C(C)C(O)C(C)C(OC(C)=O)C(C)C(OC)C=CO[C@@](C)(O5)C4=O)N2` (stereo not given in full) the inhibition was 99.7% (active).
With `COc1ccc(C(C)=NNC(=O)CSc2nnc(C)s2)cc1` the inhibition was 6.45%.
`COc1cccc(C=NNC(=O)CNC(=O)C2COc3ccccc3O2)c1O` (stereo not given) showed an inhibition of 2.29%.
Compound `O=C(Cc1ncc(C(F)(F)F)cc1Cl)Nc1cccc(Br)c1` has an inhibition of -2.16%.
For `N#Cc1ccc(CSc2ncccn2)cc1`, the inhibition was 3.27%.
For `N#CC(=NNc1ccc(Cl)cc1)C(=N)N1CCCCC1`, the inhibition was -2.55%.
With `S=c1[nH]nc(-c2cccc(Cl)c2)n1N=Cc1ccc(-c2ccccc2Br)o1` the inhibition was 10.7%.
In the case of `CC(C)(C)OC(=O)C1=C(CO)CS[C@@H]2[C@H](NC(=O)Cc3ccccc3)C(=O)N12`, the inhibition is reported as 99.2% (active).
For `Cc1cc(C)n(C(=O)C(C#N)=NNc2cc(Cl)cc(Cl)c2)n1`, the inhibition was 99.6% (active).
In the case of `Cc1[nH]c2ccccc2c1C=NNC(=O)CNC(=O)c1cccs1`, the inhibition is reported as 2.5%.
In the case of `CCOc1cc(C=NO)ccc1OCc1ccccc1F`, the inhibition is reported as 7.66%.
In the case of `O=C(NN=Cc1ccc(OC(F)F)cc1OC(F)F)c1ccc(Br)cc1`, the inhibition is reported as 3.44%.
With `COc1ccc(C(=O)NN=Cc2ccc(OC(=O)c3cccc4ccccc34)c([N+](=O)[O-])c2)cc1` the inhibition was 95.4% (active).
`O=C1C=C(c2ccc3ncccc3c2)CC(c2ccc(F)cc2)C1` (stereo not given) gave an inhibition of -2.12%.
For `O=C(Nc1ccc2ccccc2c1)Nc1ccc2snnc2c1`, the inhibition was 106% (active).
`C#CCOCCOCCOCCNc1nc(N2CCN(C(=O)C(Cc3cc4ccccc4[nH]3)n3cc(C(N)CC(C)C)nn3)CC2)nc(N2CCN(C(=O)C(Cc3ccc(O)cc3)n3cc(C(N)C(C)CC)nn3)CC2)n1` (stereo not given) gave an inhibition of -1.75%.
In the case of `O=C(NC1CC1)C1=CC(C2CC2)CC(OCCCCO)O1` (stereo not given), the inhibition is reported as 6.8% and 1.82%.
Work on `CC(=NNC(=O)CNc1ccccc1)c1ccccc1` yielded an inhibition of 0.316%.
With `O=C(NN=Cc1ccsc1)c1cc(-c2cccs2)nc2ccccc12` the inhibition was 2.77%.
For `O=C(O)CCC(=NNc1ncc(C(F)(F)F)cc1Cl)C(=O)O`, the inhibition was 4.71%.
